# Assay results from PubChem BioAssay AID1159580 (chemical genetic matrix, 2015).
# Among all 5,500 compounds or so, about 2,000 (36%) were called active. Not shown: some 18% with an inconclusive outcome. The list shows a part of the results. Unmarked numbers belong to inactive results. Cut-off read from the data, not from the text of the source: active = normalized growth mostly below about 0.91 (no sharp cut-off); inconclusive = no clear call, values can overlap the other calls; inactive = mostly above about 0.92.
# Experiment: chemical genetic growth profiling, strain panel (AID 1159580);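 note: tested at 20 µM; growth read once vehicle control cultures reached saturation at 30 °C; 1 = growth at the plate median or of vehicle wells; lower values mean less growth of the strain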
# Settings: S. cerevisiae deletion strains, growth OD
# [1] = locus YAR019C, strain CDC15, stronger effect = lower value
# [2] = locus YBL105C, strain PKC1, stronger effect = lower value
# [3] = locus YBR135W, strain CKS1, stronger effect = lower value
# [4] = locus YBR136W, strain MEC1, stronger effect = lower value
# [5] = locus YBR160W, strain CDC28, stronger effect = lower value
# [6] = locus YDL017W, strain CDC7, stronger effect = lower value
# [7] = locus YDL028C, strain MPS1, stronger effect = lower value
# [8] = locus YDL101C, strain DUN1, stronger effect = lower value
# [9] = locus YDL108W, strain KIN28, stronger effect = lower value
# [10] = locus YDL132W, strain cdc53, stronger effect = lower value
# [11] = locus YDL214C, strain PRR2, stronger effect = lower value
# [12] = locus YDR052C, strain DBF4, stronger effect = lower value
# [13] = locus YDR054C, strain cdc34, stronger effect = lower value
# [14] = locus YDR226W, strain ADK1, stronger effect = lower value
# [15] = locus YDR477W, strain SNF1, stronger effect = lower value
# [16] = locus YER123W, strain YCK3, stronger effect = lower value
# [17] = locus YER133W, strain GLC7, stronger effect = lower value
# [18] = locus YFL009W, strain cdc4, stronger effect = lower value
# [19] = locus YFL029C, strain CAK1, stronger effect = lower value
# [20] = locus YFR003C, strain YPI1, stronger effect = lower value
# [21] = locus YFR019W, strain FAB1, stronger effect = lower value
# [22] = locus YFR028C, strain CDC14, stronger effect = lower value
# [23] = locus YGR040W, strain KSS1, stronger effect = lower value
# [24] = locus YGR052W, strain FMP48, stronger effect = lower value
# [25] = locus YGR092W, strain DBF2, stronger effect = lower value
# [26] = locus YHR030C, strain SLT2, stronger effect = lower value
# [27] = locus YHR079C, strain IRE1, stronger effect = lower value
# [28] = locus YHR082C, strain KSP1, stronger effect = lower value
# [29] = locus YHR205W, strain SCH9, stronger effect = lower value
# [30] = locus YIL147C, strain SLN1, stronger effect = lower value
# [31] = locus YJL095W, strain BCK1, stronger effect = lower value
# [32] = locus YJL128C, strain PBS2, stronger effect = lower value
# [33] = locus YJL157C, strain FAR1, stronger effect = lower value
# [34] = locus YJR016C, strain ILV3, stronger effect = lower value
# [35] = locus YJR066W, strain TOR1 (second series), stronger effect = lower value
# [36] = locus YJR066W, strain TOR1, stronger effect = lower value
# [37] = locus YKL048C, strain ELM1, stronger effect = lower value
# [38] = locus YKL067W, strain YNK1, stronger effect = lower value
# [39] = locus YKL101W, strain HSL1, stronger effect = lower value
# [40] = locus YKL193C, strain SDS22, stronger effect = lower value
# [41] = locus YKL203C, strain TOR2, stronger effect = lower value
# [42] = locus YLR113W, strain HOG1, stronger effect = lower value
# [43] = locus YLR133W, strain CKI1, stronger effect = lower value
# [44] = locus YLR403W, strain SFP1, stronger effect = lower value
# [45] = locus YML070W, strain DAK1, stronger effect = lower value
# [46] = locus YMR001C, strain CDC5, stronger effect = lower value
# [47] = locus YMR205C, strain PFK2 (second series), stronger effect = lower value
# [48] = locus YMR277W, strain FCP1, stronger effect = lower value
# [49] = locus YNL006W, strain LST8, stronger effect = lower value
# [50] = locus YNL020C, strain ARK1, stronger effect = lower value
# [51] = locus YNL161W, strain CBK1, stronger effect = lower value
# [52] = locus YNL183C, strain NPR1, stronger effect = lower value
# [53] = locus YNL207W, strain RIO2, stronger effect = lower value
# [54] = locus YNL222W, strain SSU72, stronger effect = lower value
# [55] = locus YNL307C, strain MCK1 (second series), stronger effect = lower value
# [56] = locus YOL078W, strain AVO1, stronger effect = lower value
# [57] = locus YOL136C, strain PFK27, stronger effect = lower value
# [58] = locus YOR061W, strain CKA2, stronger effect = lower value
# [59] = locus YOR119C, strain RIO1, stronger effect = lower value
# [60] = locus YOR231W, strain MKK1, stronger effect = lower value
# [61] = locus YOR329C, strain SCD5, stronger effect = lower value
# [62] = locus YPL031C, strain PHO85, stronger effect = lower value
# [63] = locus YPL153C, strain RAD53, stronger effect = lower value
# [64] = locus YPL204W, strain HRR25, stronger effect = lower value
# [65] = locus YPL209C, strain IPL1, stronger effect = lower value
# [66] = locus YPL256C, strain CLN2, stronger effect = lower value
# [67] = locus YPR025C, strain CCL1, stronger effect = lower value
# [68] = locus YPR106W, strain ISR1, stronger effect = lower value
# [69] = locus YPR111W, strain DBF20, stronger effect = lower value
# [70] = strain NNK1, stronger effect = lower value
# [71] = strain TSCII, stronger effect = lower value
compound,measurement,setting,value
Cc1ccc(NC(=S)C(C#N)C(=O)N2CCOCC2)c(C)c1 (configuration not stated),normalized growth,[1],0.993
same,normalized growth,[2],0.997
same,normalized growth,[3],0.988
same,normalized growth,[4],0.972
same,normalized growth,[5],0.991
same,normalized growth,[6],0.992
same,normalized growth,[7],0.988
same,normalized growth,[8],0.995
same,normalized growth,[9],0.991
same,normalized growth,[10],0.991
same,normalized growth,[11],1.04
same,normalized growth,[12],0.998
same,normalized growth,[13],0.99
same,normalized growth,[14],0.98
same,normalized growth,[15],1.05
same,normalized growth,[16],1.05
same,normalized growth,[17],1.05
same,normalized growth,[18],0.985
same,normalized growth,[19],0.995
same,normalized growth,[20],0.995
same,normalized growth,[21],1.01
same,normalized growth,[22],0.993
same,normalized growth,[23],1.05
same,normalized growth,[24],1.11
same,normalized growth,[25],1.02
same,normalized growth,[26],1.03
same,normalized growth,[27],1.04
same,normalized growth,[28],1.21
same,normalized growth,[29],0.908
same,normalized growth,[30],0.983
same,normalized growth,[31],1.02
same,normalized growth,[32],0.937
same,normalized growth,[33],1.02
same,normalized growth,[34],0.991
same,normalized growth,[35],1.05
same,normalized growth,[36],1.19
same,normalized growth,[37],1.01
same,normalized growth,[38],1.02
same,normalized growth,[39],1.01
same,normalized growth,[40],0.983
same,normalized growth,[41],1.09
same,normalized growth,[42],1.07
same,normalized growth,[43],1.03
same,normalized growth,[44],0.957
same,normalized growth,[45],1.05
same,normalized growth,[46],0.994
same,normalized growth,[47],1.03
same,normalized growth,[48],0.989
same,normalized growth,[49],0.991
same,normalized growth,[50],1.04
same,normalized growth,[51],0.991
same,normalized growth,[52],1.18
same,normalized growth,[53],0.985
same,normalized growth,[54],0.991
same,normalized growth,[55],1.02
same,normalized growth,[56],0.985
same,normalized growth,[57],1.05
same,normalized growth,[58],1.01
same,normalized growth,[59],1.11
same,normalized growth,[60],1.11
same,normalized growth,[61],0.993
same,normalized growth,[62],1.04
same,normalized growth,[63],1.03
same,normalized growth,[64],1.06
same,normalized growth,[65],0.99
same,normalized growth,[66],1.06
same,normalized growth,[67],0.997
same,normalized growth,[68],1.01
same,normalized growth,[69],1
same,normalized growth,[70],0.999
same,normalized growth,[71],0.994
Clc1cccc(Nc2ncc(-c3ccc4c(c3)OCCCO4)s2)c1,normalized growth,[1],0.978
same,normalized growth,[2],0.989
same,normalized growth,[3],0.981
same,normalized growth,[4],0.98
same,normalized growth,[5],0.983
same,normalized growth,[6],0.988
same,normalized growth,[7],0.956
same,normalized growth,[8],1
same,normalized growth,[9],0.978
same,normalized growth,[10],0.986
same,normalized growth,[11],0.893
same,normalized growth,[12],0.986
same,normalized growth,[13],0.989
same,normalized growth,[14],0.988
same,normalized growth,[15],0.909
same,normalized growth,[16],0.864
same,normalized growth,[17],0.892
same,normalized growth,[18],0.99
same,normalized growth,[19],0.977
same,normalized growth,[20],0.985
same,normalized growth,[21],0.898
same,normalized growth,[22],0.963
same,normalized growth,[23],0.905
same,normalized growth,[24],0.862
same,normalized growth,[25],0.88
same,normalized growth,[26],0.67 (active)
same,normalized growth,[27],0.663
same,normalized growth,[28],0.951
same,normalized growth,[29],0.824
same,normalized growth,[30],0.973
same,normalized growth,[31],0.731
same,normalized growth,[32],0.951
same,normalized growth,[33],0.894
same,normalized growth,[34],0.994
same,normalized growth,[35],0.902
same,normalized growth,[36],0.95
same,normalized growth,[37],0.965
same,normalized growth,[38],0.927
same,normalized growth,[39],0.923
same,normalized growth,[40],0.985
same,normalized growth,[41],1.01
same,normalized growth,[42],0.682 (active)
same,normalized growth,[43],0.866
same,normalized growth,[44],0.881
same,normalized growth,[45],0.872
same,normalized growth,[46],0.984
same,normalized growth,[47],0.894
same,normalized growth,[48],0.968
same,normalized growth,[49],0.995
same,normalized growth,[50],0.86
same,normalized growth,[51],0.982
same,normalized growth,[52],0.799
same,normalized growth,[53],0.987
same,normalized growth,[54],0.98
same,normalized growth,[55],0.864
same,normalized growth,[56],0.972
same,normalized growth,[57],0.873
same,normalized growth,[58],0.86
same,normalized growth,[59],0.953
same,normalized growth,[60],0.759
same,normalized growth,[61],0.984
same,normalized growth,[62],0.889
same,normalized growth,[63],0.872
same,normalized growth,[64],0.86
same,normalized growth,[65],0.983
same,normalized growth,[66],0.717 (active)
same,normalized growth,[67],0.968
same,normalized growth,[68],0.971
same,normalized growth,[69],0.959
same,normalized growth,[70],0.974
same,normalized growth,[71],0.971
Clc1ccc(-c2cnc(Nc3cc(Cl)cc(Cl)c3)s2)cc1,normalized growth,[2],0.63 (active)
same,normalized growth,[3],0.869 (active)
same,normalized growth,[4],0.956
same,normalized growth,[6],0.972
same,normalized growth,[9],0.972
same,normalized growth,[11],0.134 (active)
same,normalized growth,[12],0.965
same,normalized growth,[14],0.964
same,normalized growth,[15],0.119 (active)
same,normalized growth,[16],0.158 (active)
same,normalized growth,[17],0.12 (active)
same,normalized growth,[19],0.514 (active)
same,normalized growth,[20],0.97
same,normalized growth,[21],0.175 (active)
same,normalized growth,[22],0.966
same,normalized growth,[23],0.142 (active)
same,normalized growth,[24],0.132 (active)
same,normalized growth,[25],0.148 (active)
same,normalized growth,[26],0.117 (active)
same,normalized growth,[27],0.204 (active)
same,normalized growth,[28],0.126 (active)
same,normalized growth,[29],0.0742 (active)
same,normalized growth,[30],0.961
same,normalized growth,[31],0.16 (active)
same,normalized growth,[33],0.149 (active)
same,normalized growth,[34],0.791 (active)
same,normalized growth,[35],0.116 (active)
same,normalized growth,[36],0.109 (active)
same,normalized growth,[37],0.215 (active)
same,normalized growth,[38],0.164 (active)
same,normalized growth,[39],0.174 (active)
same,normalized growth,[42],0.163 (active)
same,normalized growth,[43],0.117 (active)
same,normalized growth,[44],0.0226 (active)
same,normalized growth,[45],0.166 (active)
same,normalized growth,[47],0.16 (active)
same,normalized growth,[49],0.679 (active)
same,normalized growth,[50],0.133 (active)
same,normalized growth,[51],0.529 (active)
same,normalized growth,[52],0.136 (active)
same,normalized growth,[54],0.608 (active)
same,normalized growth,[55],0.225 (active)
same,normalized growth,[57],0.147 (active)
same,normalized growth,[58],0.135 (active)
same,normalized growth,[59],0.46 (active)
same,normalized growth,[60],0.229 (active)
same,normalized growth,[61],0.781 (active)
same,normalized growth,[62],0.148 (active)
same,normalized growth,[63],0.136 (active)
same,normalized growth,[64],0.13 (active)
same,normalized growth,[65],0.625 (active)
same,normalized growth,[66],0.196 (active)
same,normalized growth,[67],0.927
same,normalized growth,[69],0.674 (active)
same,normalized growth,[70],0.967
